In experiment [1] the test system is Wnt5a (protein binding on small-molecule microarray). Nature of the experiment: small molecules binding Wnt5a protein – biophysical, small-molecule microarray, 635/667 nm fluorescence, primary screen (AID 1142).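 Note: fluorescence read at 667 nm with signal to noise per printed feature.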 The conditions noted are these: 635 nm fluorescence, higher = more signal.
Experiment [2] in a line: ATP-based viability of Huh7 replicon cells – cell-based, CellTiter-Glo luminescence, basal, 48 h, cytotoxicity control for HCV replication inhibitor project, primary screen (AID 1143).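 Note: Huh7 hepatoma cells carrying a hepatitis C replication reporter with no stimulus; test concentration not given here.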 The conditions noted are these: higher = more signal, called active from +8 up or from −8 down. (In general: In antiviral work, replicon cells carry a viral genome segment that copies itself.)

The nature of experiment [3]: Pseudomonas biofilm growth suppression – PAO1 strain, BacTiter-Glo luminescence, LB-PBS, primary screen (AID 1144). The conditions noted are these: P. aeruginosa PAO1 biofilm, 12 h, higher = more signal.
Experiment [4] in a line: basal CRE-LacZ reporter activity in PC12 – cell-based, unstimulated, primary screen (AID 1145). The conditions noted are these: no forskolin, luminescence, 4.5 h, higher = more signal, called active from +8 up or from −8 down.
Experiment [5] in a line: forskolin-driven CRE-LacZ activity in PC12 – cell-based, CRE-LacZ reporter, forskolin-stimulated, primary screen (AID 1146).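 Note: PC12 cells with 6xCRE LacZ reporter stimulated by forskolin 10 µM; beta-galactosidase reporter signal reflecting CREB driven transcription.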 The conditions noted are these: luminescence, 4.5 h, higher = more signal, called active from +8 up or from −8 down.
In experiment [6] the target is Streptavidin (Streptomyces avidinii) (UniProt P22629). Put plainly: compounds binding control protein streptavidin – biophysical, small-molecule microarray, 635/667 nm fluorescence, artefact control for SMM compound annotation, primary screen (AID 1147).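 Note: signal reflects streptavidin binding to arrayed compounds as a control protein.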 The conditions noted are these: higher = more signal.
A short description of experiment [7]: probe aInhba binding on compound microarray – biochemical, small-molecule microarray, 635/667 nm fluorescence, primary screen (AID 1148).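 Note: score merges 667nm spot fluorescence with signal-to-noise for antibody binding to printed compounds.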 The conditions noted are these: higher = more signal.
The target in experiment [8] is Torsin-1A (Homo sapiens) (UniProt O14656). Put plainly: TOR1A wild-type binding on microarray – cell lysate, small-molecule microarray, lysate, 635/667 nm, primary screen (AID 1149). The conditions noted are these: COS7 hTOR1A-WT lysate, 635 nm fluorescence, higher = more signal.
Experiment [9] has the same target. Nature of the experiment: torsin A mutant lysate binding on microarrays – cell lysate, small-molecule microarray, COS7 lysate, 635/667 nm fluorescence, primary screen (AID 1150).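 Note: score pools 667 nm emission and signal to noise measuring lysate protein binding.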 The conditions noted are these: COS7 hTOR1A mutant lysate, 635 nm fluorescence, higher = more signal.
The subject of experiment [10] is Sonic hedgehog protein (Shh). Put plainly: Sonic hedgehog microarray binding compounds – biochemical, small-molecule microarray, 635/667 nm fluorescence, primary screen (AID 1151).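 Note: Shh protein binding to compounds spotted on small-molecule microarray slides; score combines spot fluorescence intensity with signal-to-noise across triplicate slides.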 The conditions noted are these: 635 nm fluorescence, higher = more signal.

Active and inactive are the calls of the source. Unless noted, the rule behind the calls is not given here.

Sequence of Torsin-1A (Homo sapiens) (O14656 whole entry, looked up): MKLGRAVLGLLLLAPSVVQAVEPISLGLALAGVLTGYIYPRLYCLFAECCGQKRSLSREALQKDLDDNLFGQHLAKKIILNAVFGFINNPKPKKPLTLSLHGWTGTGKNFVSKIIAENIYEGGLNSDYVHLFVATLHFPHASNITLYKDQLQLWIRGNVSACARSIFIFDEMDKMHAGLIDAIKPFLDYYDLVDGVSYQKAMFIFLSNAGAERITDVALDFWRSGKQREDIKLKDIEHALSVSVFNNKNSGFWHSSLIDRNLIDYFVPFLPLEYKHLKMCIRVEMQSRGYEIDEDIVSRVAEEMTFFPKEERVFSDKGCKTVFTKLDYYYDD
Sequence of Streptavidin (Streptomyces avidinii) (P22629 whole entry, looked up): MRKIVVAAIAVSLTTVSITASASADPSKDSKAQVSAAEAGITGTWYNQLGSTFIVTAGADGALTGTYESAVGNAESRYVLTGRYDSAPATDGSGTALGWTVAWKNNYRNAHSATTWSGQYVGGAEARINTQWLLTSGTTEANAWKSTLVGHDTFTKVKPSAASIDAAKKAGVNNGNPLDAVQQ

On to `CO[C@H]1COC(=O)CC=C[C@@H](C)[C@H](OC)COC(=O)[C@@H]2CCCN2C(=O)CC=C[C@@H]1C`, for which the composite z-score in [1] is -0.0779; in experiment [6], -0.407; in experiment [7], -0.186; in experiment [8], 1.72; in [9], 2.49; in experiment [10] it was 2.18. In addition, the z-score in experiment [2] was 0.192 (inactive); in [3], 0.474 (inactive); in experiment [4], 0.251 (inactive); in experiment [5], -0.759 (inactive).

With `CCOC(=O)[C@H](CC(C)C)NC(=O)CCC1CC(OC(=O)NCc2cccc3ccccc23)CC2(CCCC(COC(=O)NCCC(C)C)O2)O1` (stereo not given in full), the composite z-score in experiment [1] is 0.0463; in experiment [6], -0.589; in experiment [7], -0.0736; in [8], -0.0418; in experiment [9] it was 0.185; in [10] it was 0.784. For the same molecule, the z-score is -2.6 (inactive) in experiment [2], -1.52 (inactive) in experiment [3], 0.563 (inactive) in experiment [4] and -0.535 (inactive) in experiment [5].

In the case of `COC(=O)CC=C[C@@H](C)[C@@H](C=NOC[C@@H](O)[C@H]1O[C@@H]2OC(C)(C)O[C@@H]2[C@H]1O)NS(=O)(=O)c1ccc(C)cc1`, the composite z-score in [1] is 0.242; in experiment [6], -0.0169; in experiment [7] it was 0.163; in [8], 0.92; in experiment [9], 0.387; in experiment [10] it was 0.288. Besides, the z-score in [2] was 0.0198 (inactive); in [3], 0.603 (inactive); in experiment [4], -0.245 (inactive); in [5], 0.285 (inactive).

As for `CCO[C@H](c1cc(OC)cc([N+](=O)[O-])c1OC)[C@H](C)C=CCC(=O)OC`, the composite z-score in experiment [1] is -0.151; in [6] it was 0.0571; in [7], -0.183; in experiment [8] it was 0.636; in experiment [9], 0.192; in experiment [10] it was 1.7. For the same molecule, the z-score is 0.0843 (inactive) in [2], -0.0286 (inactive) in [3], -0.0684 (inactive) in [4] and -0.893 (inactive) in experiment [5].

As to `CCOC(=O)[C@H](CC(C)C)NC(=O)CCC1CC(OC(=O)NCCc2ccc(F)cc2)CC2(CCCC(COC(=O)NCC3CCCCC3)O2)O1` (stereo not given in full), the composite z-score in [1] is 0.0548; in experiment [6], 1.42; in [7] it was -0.148; in experiment [8], -0.0001; in experiment [9] it was 0.915; in [10], 0.648. In addition, the z-score in [2] is 0.791 (inactive); in [3] it was 0.239 (inactive); in experiment [4], 0.381 (inactive); in experiment [5] it was 0.868 (inactive).

Consider `CC(C)CON=C1C[C@@H](O)[C@@H](O)[C@@H]2[C@@H]3C(=O)N(C4CCCCC4)C(=O)[C@@H]3CC[C@@H]12`, for which the composite z-score in experiment [1] was -0.146; in [6], 0.115; in experiment [7], -0.128; in [8], -0.792; in [9] it was -0.0797; in experiment [10], -0.318. Moreover, the z-score in experiment [2] is -0.82 (inactive); in experiment [3] it was -0.342 (inactive); in [4], 0.156 (inactive); in experiment [5], 0.147 (inactive).

Turning to `CO[C@H]1COC(=O)CC=C[C@H](C)[C@@H](OC)COC(=O)[C@@H](C)NC(=O)CC=C[C@@H]1C`, the composite z-score was 0.0073 in experiment [1]; -0.343 in experiment [6]; -0.233 in experiment [7]; 3.05 in experiment [8]; 2.16 in [9]; 2.14 in [10]. Moreover, the z-score in experiment [2] is -1.42 (inactive); in experiment [3], -1.15 (inactive); in [4] it was -0.0824 (inactive); in experiment [5], 0.123 (inactive).

`CCOC(=O)[C@H](CC(C)C)NC(=O)CCC1CC(OC(=O)NCc2ccc3c(c2)OCO3)CC2(CCCC(COC(=O)NCC(c3ccccc3)c3ccccc3)O2)O1` (stereo not given in full): the composite z-score is 0.222 in [1]; -0.201 in [6]; -0.0405 in [7]; 0.0929 in experiment [8]; 0.351 in [9]; 1.77 in [10]. Also, the z-score in [2] is -0.356 (inactive); in [3], -0.187 (inactive); in experiment [4], 0.111 (inactive); in experiment [5], 1.67 (inactive).

Consider `CC(CCC(=O)OC[C@H]1O[C@H](C#Cc2ccccc2)C=C[C@@H]1Oc1ccc(C)cc1)=NO[C@H](C)c1cn([C@H](CO)Cc2ccccc2)nn1`, for which the composite z-score was -0.313 in experiment [1]; 0.0184 in experiment [6]; -0.149 in [7]; -0.234 in experiment [8]; 0.683 in experiment [9]; 0.327 in experiment [10]. Besides, the z-score in experiment [2] is -0.874 (inactive); in experiment [3] it was 0.195 (inactive); in [4], 0.15 (inactive); in experiment [5] it was 1.15 (inactive).

Regarding `C=CC1=C[C@H](O)[C@@H]2O[C@@H]2C12OCCCO2`, the composite z-score in experiment [1] is 0.398; in [6], 0.281; in experiment [7], -0.0695; in experiment [8], 0.468; in experiment [9], 0.752; in experiment [10], -0.262. The z-score in experiment [2] was 0.17 (inactive); in experiment [3], 0.658 (inactive); in experiment [4], -0.0732 (inactive); in experiment [5] it was 0.197 (inactive).

Take `Cc1cc2c(nc1C)CCCN2CC(O)CN1CCCc2nc(C)c(C)cc21`: the composite z-score in [1] came to 0.424; in experiment [6], 0.209; in experiment [7], 0.141; in experiment [8], 0.482; in experiment [9] it was 1.95; in experiment [10] it was 0.639. The z-score was 0.135 (inactive) in experiment [2], 0.051 (inactive) in experiment [3], -0.704 (inactive) in [4] and -0.875 (inactive) in experiment [5].

For the molecule `COC(=O)CC=C[C@@H](C)[C@@H](C=NOC[C@H]1O[C@H](c2ccccc2)C=C[C@@H]1Oc1ccc(OC)cc1)OC`, the composite z-score in experiment [1] is 0.0372; in experiment [6], -0.682; in [7], -0.208; in experiment [8], -0.52; in experiment [9], -0.305; in [10], 0.161. The z-score in [2] is -0.193 (inactive); in [3], 0.257 (inactive); in experiment [4] it was 1.34 (inactive); in experiment [5], 0.611 (inactive).

Regarding `COC(=O)CC=C[C@@H](C)[C@@H](C=NO[C@@H]1O[C@H](COC(C)=O)[C@@H](OC(C)=O)[C@H](OC(C)=O)[C@H]1OC(C)=O)OC`, the composite z-score in [1] was 0.359; in [6], -0.769; in experiment [7], -0.165; in experiment [8], 0.698; in experiment [9], 0.32; in experiment [10], 0.0568. Moreover, the z-score in [2] is 0.36 (inactive); in experiment [3], -0.743 (inactive); in experiment [4], 0.834 (inactive); in experiment [5], 0.0774 (inactive).

On to `CC(=O)OC[C@H]1O[C@H](CCON=C2[C@H]3CCn4c(=O)n(-c5ccccc5)c(=O)n4[C@H]3[C@H](O)[C@@H]3O[C@H]23)C=C[C@@H]1OC(C)=O`, for which the composite z-score in experiment [1] was 0.282; in experiment [6], -0.0465; in [7], -0.0791; in experiment [8], -0.299; in experiment [9], 0.0319; in experiment [10], 0.789. In addition, the z-score was -1.89 (inactive) in experiment [2], 2.23 (inactive) in [3], -0.152 (inactive) in experiment [4] and -0.0763 (inactive) in experiment [5].

In the case of `CO[C@H]1COC(=O)CC=C[C@H](C)[C@@H](OC)COC(=O)[C@H](C)COC(=O)CC=C[C@@H]1C`, the composite z-score was -0.144 in [1]; -0.127 in experiment [6]; -0.208 in [7]; 1.1 in experiment [8]; 1.01 in [9]; 1.93 in experiment [10]. Also, the z-score in experiment [2] is -0.0417 (inactive); in [3] it was -0.165 (inactive); in experiment [4] it was -0.93 (inactive); in [5], -0.724 (inactive).

The values are drawn from PubChem BioAssay.
